High-throughput results deposited in PubChem by National Center for Advancing Translational Sciences (NCATS).
VACV mCherry inh: inhibitors of vaccinia virus infection (mCherry reporter signal) | Vaccinia virus mCherry reporter infection, fluorescence | Potency, µM (highest dose often 36.5 µM), for inactives: at the top dose activity change, negative = inhibition, hits mostly inhibitors | actives 0.63% (n = 310,000); calls by dose curve; tested in A549 cells; further: nearly all actives have a fitted effect of over 35% in size
VACV Venus inh: vaccinia inhibition (Venus reporter); Vaccinia virus Venus reporter expression, fluorescence; Potency, µM (titrated, usually from 36.5 µM), for inactives: at the highest dose activity change, negative = inhibition, hits mostly inhibitors; actives 0.46% (n = 330,000); calls by dose curve; tested in A549 cells; further: nearly all actives have a fitted effect of over 30% in size
HCV inhibitor: inhibitors of hepatitis C virus infection; actives 3.4% (n = 340,000); Potency, µM (doses to about 41.8 µM), inactives show at the top dose activity change, negative = inhibition, most hits filed as inhibitors; AID 651820; Huh7.5.1 HCVcc-Cre infection, luciferase reporter, 44 h; active means well fitted inhibition curve with a large enough effect; inconclusive means small, poorly fitted or top-dose-only effect, or another doubt; inactive means no such curve, though single readings can be large or run the other way
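After 44 h co-culture of compound, cells and HCVcc-Cre (~0.5 moi), substrate is added for 15 min at room temperature and luciferase measured over 15 sec. Cells were seeded at 1,000/well and pre-cultured 4 h.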
Active calls of the source: *; i = inactive; ? = inconclusive; · = not tested or not shown; [ ] = remark or other dose. Most compounds without a hit are left out; they make up all but 3.3% or so of the library. On the % scale 0 is the no-effect control and ±100 the full control effect; potency means the concentration at half of the fitted maximal effect.

SMILES	VACV mCherry inh	VACV Venus inh	HCV inhibitor
Cc1ccccc1CCNC(=O)c1ccc(NC(=O)N2CC(C)Sc3ccccc32)cc1 (stereo not drawn)	-9.6%	-17.2%	·
CCOC(=O)c1cc(-c2ccccc2)sc1NC(=O)C(C)OC(=O)c1cccnc1OCC (stereo not drawn)	-10.0%	-2.5%	3.55µM*
O=C1CS(=O)(=O)N(Cc2ccccc2F)c2ccc(Br)cc21	-2.1%	-12.4%	-1.3%
CC1CC(C)CN(C(C)C(=O)Nc2cc(S(=O)(=O)N3CCCCC3)ccc2Cl)C1 (stereo not drawn)	i	-16.7%	14.3%
CCN(CC)CCn1c2c(c(SCC(=O)Nc3ccc(C(C)C)cc3)nc1=O)CCCC2	i	-13.5%	14.1µM*
Cc1ccc(N2CC(NC(=O)C(=O)c3c[nH]c4ccccc34)CC2=O)cc1C (stereo not drawn)	i	-1.3%	-4.7%
COc1ccccc1-c1nc2cc(C(=O)NC[C@H]3CCc4ccccc4O3)cc(NC(C)=O)c2n1C	-5.0%	6.8%	·
Cc1ccc2sc(N(CCCN(C)C)C(=O)c3ccc(S(=O)(=O)N4CCCCCC4)cc3)nc2c1C	-9.1%	-11.6%	14.1µM*
Cc1sc(NC(=O)c2ccco2)nc1-c1ccc2c(c1)CC(C)N2C(=O)C1CC1 (stereo not drawn)	·	·	5.01µM*
CCOc1ccc2[nH]c3c(N4CCc5ccccc5C4)ncnc3c2c1	3.55µM*	?	-79.0%
CC(C)CC(C(=O)NC1CCCCC1)N(Cc1cccs1)C(=O)c1snc(C(N)=O)c1N (stereo not drawn)	·	·	12.6µM*
Cc1cc(OCC(=O)N2CCN(c3ccccn3)CC2)c(C)cc1Br	-17.6%	-14.3%	-25.2%
Cc1cc(C(=O)OCC(=O)NC(=O)C2CCCCC2)ccc1[N+](=O)[O-]	-4.6%	-16.0%	·
CC1=Nn2c(nnc2-c2ccc(F)cc2)SC1	·	·	-1.5%
Cc1cc(C)c2nc(N(CCCN(C)C)C(=O)c3ccc(S(=O)(=O)N4CCCCCC4)cc3)sc2c1	-21.1%	?	11.2µM*
N=c1n(CCN2CCCCC2)c2ccccc2n1CC(O)COc1ccc(Cl)cc1Cl (stereo not drawn)	-12.3%[7.34 µM]	-7.6%[7.34 µM]	·
Cc1ccc(-c2csc(NC(=O)/C=C/c3cccs3)n2)cc1C	?	-27.1%	11.2µM*
COc1cccc(-c2cc(C(=O)Nc3cnn(Cc4ccc(Cl)cc4Cl)c3)no2)c1	?	11.2µM*	·
COc1ccc(C(=O)c2sc(NC(C)C)nc2N)cc1OC	·	11.2µM*	?
Cc1cc2occ(CC(=O)NCc3cccs3)c2cc1C(C)C	?	-19.2%	-23.4%
O=C(Nc1ccc(OC(F)F)c(Cl)c1)Nc1ccc2c(c1)OCO2	·	·	17.8µM*
Fc1ccc(Nc2c3c(nc4nncn24)CCC3)cc1	-12.2%	-2.9%	·
CS(=O)(=O)c1ccc(C(=O)OCC(=O)N2CCCC2)cc1[N+](=O)[O-]	-2.8%	-14.8%	·
COC(=O)C1C(=O)C2=C(CC1C)NC(C)=C(C(=O)OC(C)C)C2c1ccc(C)o1 (stereo not drawn)	·	·	19.2%
CC1CCN(CCCOc2ccc(Cl)cc2Br)CC1	-8.0%	-15.7%	-13.2%
SMILES	VACV mCherry inh	VACV Venus inh	HCV inhibitor
Cc1cc(C)c(S(=O)(=O)N2CCN(C(=O)c3cc(=O)[nH]c4ccccc34)CC2)c(C)c1	·	·	-5.8%
O=C(CSc1nnnn1C1CC1)N1CCN(c2cccc(Cl)c2)CC1	·	·	12.6µM*
COc1ccc(CNC(=O)Cc2c(C)c3c(cc(C)c4c(C)coc43)oc2=O)cc1OC	-5.2%	3.9%	·
Cc1ccc(/C=C2/Sc3ccccc3N(CC(=O)NCC3CCCO3)C2=O)cc1 (stereo not drawn)	-18.4%[7.34 µM]	-9.4%[7.34 µM]	?
COC(=O)c1[nH]c2c(c1C)C(=O)CC(c1cc(OC)c(OC)c(OC)c1)C2 (stereo not drawn)	·	·	10µM*
Cc1nc2cc(NC(=O)[C@@H]3C[C@@H](Sc4ccccn4)CN3Cc3ccc(F)cc3F)ccc2s1	-14.8%	0.1%	·
Cc1ccc(N(CC(=O)Nc2cccc(F)c2)S(=O)(=O)c2cccs2)cc1	19.0%	25.5%	·
Cc1cc(N2CCN(c3ccc(C(F)(F)F)cc3[N+](=O)[O-])CC2)c2ccccc2n1	·	·	10µM*
O=C(NCc1ccccc1Cl)c1ccc2c(c1)nnn2C1CCCC1	-7.3%	3.2%	·
Cc1cc2c(NC(=O)Nc3ccccc3)cccc2nn1	-8.7%	-2.5%	?
CCN(CC(=O)Nc1ccc(NC(C)=O)cc1)C(=O)CCCc1nc2ccccc2c(=O)[nH]1	-5.0%	-7.2%	-8.7%
O=C(C1CCC(Cn2c(=S)[nH]c3ccccc3c2=O)CC1)N1CCOCC1 (stereo not drawn)	·	·	-26.8%
Cc1ccnc2c1ccc1ccccc12	5.4%	-5.4%	15.3%
COC(=O)C1=C(C)NC(C)=C(C(=O)OCCCN2CCC(c3ccccc3)(c3ccccc3)CC2)C1c1cccc([N+](=O)[O-])c1 (stereo not drawn)	-9.7%	-5.4%	·
CCN(CC(=O)Nc1ccc2c(c1)OCCO2)C(=O)COc1cc(C)ccc1Cl	i	-1.5%	?
CCC(=O)Nc1nnc(SCC(=O)Nc2ccc3c(c2)OCCO3)s1	i	-4.7%	-15.6%
CCC1(c2ccc(F)cc2)NC(=O)N(CC(=O)Nc2ccc(N3CCCCC3)cc2)C1=O (stereo not drawn)	-6.2%	-17.7%	?
O=C(CSc1nnnn1C1CC1)N1CCN(c2ccc(O)cc2)CC1	·	·	5.8%
Cc1sc2ncnc(N/N=C/c3cccc(O)c3)c2c1C	-4.6%	-23.3%	?
O=C(NCc1ccc(F)cc1)C(=O)NCC1CCCN1S(=O)(=O)c1ccccc1 (stereo not drawn)	-7.3%	-22.7%	-10.5%[8.37 µM]
Cn1nc([N+](=O)[O-])nc1S(C)(=O)=O	?	-21.7%	10µM*
COc1ccc(/C=C/C(=O)Nc2ccc(C)c(S(=O)(=O)N3CCOCC3)c2)cc1	?	?	2.82µM*
COc1cccc(C(=O)c2sc(Nc3ccc(F)c(Cl)c3)nc2N)c1	-12.8%	-6.5%	·
CC(C)Nc1ccc(-c2nc(-c3ccco3)no2)cc1[N+](=O)[O-]	-21.2%	-14.2%	·
CCCCCCN1C[C@H](n2cc(-c3ccc(F)cc3)nn2)[C@@H](O)C[C@@H]1c1ccc(OC)cc1	-8.6%	-13.4%	·
SMILES	VACV mCherry inh	VACV Venus inh	HCV inhibitor
O=C(Nc1cc(Cl)cc(Cl)c1)c1cnn2c1NC(=C1CC1)C=C2C(F)F	-7.6%	-7.7%	·
Cc1cc(C)nc(SCC(=O)Nc2ccc(N3CCOCC3)c(Cl)c2)n1	·	?	7.94µM*
Cc1cc(C)c2sc(N(CCCN(C)C)C(=O)c3ccc(S(=O)(=O)N(C)C4CCCCC4)cc3)nc2c1	14.1µM*	12.6µM*	10µM*
Cc1ncc(CO)c(CNc2ccc(Oc3ccccc3)cc2)c1O	?	-8.9%	11.2µM*
Cc1ccccc1C1(CC(=O)N2CC3CC4CC(C3)CC2C4)CC(=O)N(Cc2cccnc2)C1=O (stereo not drawn)	-19.4%	-10.1%	·
COc1ccc2cc(Br)ccc2c1CC(=O)NC(C)C	-9.4%	-4.0%	4.1%
O=S(Cc1ccc(Br)cc1)Cc1nnc(SCc2c(F)cccc2Cl)n1-c1ccccc1 (stereo not drawn)	-11.9%	-29.0%	?
